FAS-TE inh – blocks the thioesterase domain of human fatty acid synthase; recombinant FAS-TE, OMFH fluorogenic substrate, fluorescence endpoint; hit rate 0.67% among 360,000; inhibition, % at 15 µM; P49327;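 active = compounds whose normalised, plate-corrected inhibition of enzyme fluorescence in the single-dose primary screen is 50% or more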
Target sequence (P49327 whole entry, looked up, the tested form may be a part): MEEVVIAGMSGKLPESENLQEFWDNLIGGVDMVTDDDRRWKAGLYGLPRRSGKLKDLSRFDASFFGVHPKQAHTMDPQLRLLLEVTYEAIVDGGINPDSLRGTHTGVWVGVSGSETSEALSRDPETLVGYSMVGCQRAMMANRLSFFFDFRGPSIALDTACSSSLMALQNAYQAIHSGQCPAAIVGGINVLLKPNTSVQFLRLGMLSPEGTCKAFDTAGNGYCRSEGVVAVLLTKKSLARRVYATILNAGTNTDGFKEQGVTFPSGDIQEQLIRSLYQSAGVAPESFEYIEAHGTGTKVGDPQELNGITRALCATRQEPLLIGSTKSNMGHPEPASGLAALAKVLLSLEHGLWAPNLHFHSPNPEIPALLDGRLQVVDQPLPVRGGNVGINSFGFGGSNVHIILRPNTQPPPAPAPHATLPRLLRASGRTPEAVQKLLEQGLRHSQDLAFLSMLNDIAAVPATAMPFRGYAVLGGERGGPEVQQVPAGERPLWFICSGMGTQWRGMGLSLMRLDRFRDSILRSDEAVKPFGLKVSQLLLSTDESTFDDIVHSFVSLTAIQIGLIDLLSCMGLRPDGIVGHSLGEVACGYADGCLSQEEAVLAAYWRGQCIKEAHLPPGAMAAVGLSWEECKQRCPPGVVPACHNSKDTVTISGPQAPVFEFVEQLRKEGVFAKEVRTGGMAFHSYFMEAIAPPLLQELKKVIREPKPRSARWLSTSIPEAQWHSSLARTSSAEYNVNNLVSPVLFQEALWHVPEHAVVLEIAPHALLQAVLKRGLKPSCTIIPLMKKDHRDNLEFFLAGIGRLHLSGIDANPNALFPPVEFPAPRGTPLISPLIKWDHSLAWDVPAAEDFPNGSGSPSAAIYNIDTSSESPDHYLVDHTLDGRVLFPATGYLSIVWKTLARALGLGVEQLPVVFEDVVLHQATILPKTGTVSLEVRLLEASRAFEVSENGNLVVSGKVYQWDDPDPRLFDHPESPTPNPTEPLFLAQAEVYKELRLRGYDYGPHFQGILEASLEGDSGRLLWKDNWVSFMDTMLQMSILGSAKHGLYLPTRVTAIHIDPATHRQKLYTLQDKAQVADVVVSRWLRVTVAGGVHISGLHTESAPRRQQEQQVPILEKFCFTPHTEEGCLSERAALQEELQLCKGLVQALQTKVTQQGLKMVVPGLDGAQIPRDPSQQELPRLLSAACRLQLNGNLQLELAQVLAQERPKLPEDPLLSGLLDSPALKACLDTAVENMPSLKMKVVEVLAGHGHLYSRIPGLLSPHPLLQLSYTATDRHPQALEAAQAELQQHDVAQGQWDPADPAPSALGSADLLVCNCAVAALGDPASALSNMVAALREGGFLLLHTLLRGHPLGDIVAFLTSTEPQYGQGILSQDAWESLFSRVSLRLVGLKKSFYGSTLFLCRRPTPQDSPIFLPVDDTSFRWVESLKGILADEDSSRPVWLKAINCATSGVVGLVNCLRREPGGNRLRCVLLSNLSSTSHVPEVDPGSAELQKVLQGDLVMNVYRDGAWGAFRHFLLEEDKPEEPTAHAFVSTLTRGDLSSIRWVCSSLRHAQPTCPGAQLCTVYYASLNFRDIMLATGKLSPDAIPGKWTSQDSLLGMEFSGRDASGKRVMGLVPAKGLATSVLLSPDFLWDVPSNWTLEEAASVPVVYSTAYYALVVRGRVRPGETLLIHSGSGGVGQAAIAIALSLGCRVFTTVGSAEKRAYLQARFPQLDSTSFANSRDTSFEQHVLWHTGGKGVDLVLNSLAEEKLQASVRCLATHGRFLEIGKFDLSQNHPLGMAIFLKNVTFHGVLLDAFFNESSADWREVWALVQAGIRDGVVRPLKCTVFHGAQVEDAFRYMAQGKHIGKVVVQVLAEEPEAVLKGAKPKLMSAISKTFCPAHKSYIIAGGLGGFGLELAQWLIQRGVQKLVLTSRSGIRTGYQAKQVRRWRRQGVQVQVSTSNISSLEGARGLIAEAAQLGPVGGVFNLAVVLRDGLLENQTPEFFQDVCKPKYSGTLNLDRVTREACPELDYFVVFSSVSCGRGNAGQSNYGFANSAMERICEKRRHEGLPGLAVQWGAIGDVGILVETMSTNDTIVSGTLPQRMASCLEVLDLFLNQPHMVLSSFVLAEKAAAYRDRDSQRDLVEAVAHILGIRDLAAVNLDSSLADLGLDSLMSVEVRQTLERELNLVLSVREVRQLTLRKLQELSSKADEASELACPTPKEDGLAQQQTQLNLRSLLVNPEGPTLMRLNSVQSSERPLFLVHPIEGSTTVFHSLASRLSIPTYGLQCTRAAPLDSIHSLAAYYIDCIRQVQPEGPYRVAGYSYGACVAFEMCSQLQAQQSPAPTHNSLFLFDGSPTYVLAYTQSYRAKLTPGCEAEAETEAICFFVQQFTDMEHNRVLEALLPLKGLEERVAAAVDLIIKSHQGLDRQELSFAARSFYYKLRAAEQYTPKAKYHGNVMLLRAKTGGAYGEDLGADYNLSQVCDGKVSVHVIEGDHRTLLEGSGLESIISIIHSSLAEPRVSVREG
NadD inh – NadD (S. aureus) enzyme inhibition | purified NadD enzyme, colorimetric absorbance read-out | inhibition, % at 20 µM | hit rate 0.78% among 360,000 | AID 602399; in the data active = inhibition above about 26%
NR3A LBD binder – NR3A (human) ligand-binding domain modulation | Tm shift relative to glycine control, % at 25 µM | AID 1259313 | hit rate 2.5% among 340,000 | NR3A LBD differential scanning fluorimetry, Tm shift; 0% = protein alone, 100% = glycine-bound protein;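 active = melting temperature shift of at least 10% of the positive control shift, at one fixed dose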
rCAG RNA binder – molecules binding r(CAG) RNA repeats | inhibition, % at 3 µM | r(CAG) RNA repeat, TO-PRO-1 dye displacement fluorescence | AID 651821 | hit rate 1.3% among 370,000;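 active = inhibition above the plate cutoff, the mean of all test compounds on that plate plus 3 SD, cut at about 35% in these data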;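 note: higher means more dye released from RNA so lower well fluorescence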
rCAG bind conf – r(CAG) RNA repeat binding, confirmation. shares compounds with rCAG RNA binder. hit rate 70% among 4,300. inhibition, % at 3 µM. TO-PRO-1 dye displacement fluorescence;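 active = inhibition above a per-plate cutoff, the mean inhibition of sample wells plus 3 SD, cut at about 35% in these data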;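 note: loss of TO-PRO-1 fluorescence as compound displaces dye from 1x1 AA loop RNA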
DNA CAG counter – counter-screen for rCAG RNA binders: DNA CAG dye complex inhibitors. shares compounds with rCAG RNA binder. d(CAG) DNA oligo TO-PRO-1 dye displacement, fluorescence. inhibition, % at 3 µM. hit rate 94% among 4,300;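 active = inhibition above its plate's cutoff, the mean test-well inhibition plus 3 SD, cut at about 4.8% in these data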;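 note: hits displace the dye from DNA and so lower well fluorescence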
Of the large screens only hits and unclear results are named; the others gave an inactive call (follow-up assays come after a bar, where shown). Hits are enriched below; roughly 4.3% of the tested compounds scored in any of these assays.

CC(=O)NS(=O)(=O)c1ccc(N=c2ssc3c2-c2cc(C)c(C)cc2NC3(C)C)cc1	rCAG RNA binder 75.0 | rCAG bind conf 58.9 | DNA CAG counter 25.0
c1ccc(Cc2nn3c(COc4ccccc4)nnc3s2)cc1	none
O=C(NCc1ccccc1)[C@@H]1CCCN1C(=O)[C@H]1CCCN1C(=O)c1ccccc1C(F)(F)F	none (no result: FAS-TE inh, NadD inh, NR3A LBD binder)
COC(=O)C[C@@H]1CC[C@H]2[C@H](COc3ccc(NC(=O)Nc4ccc(C#N)cc4)cc3C(=O)N2C)O1	none (no result: FAS-TE inh, NadD inh, NR3A LBD binder)
Cc1ccc2[nH]c3c(c2c1)CCc1cn[nH]c1-3	NR3A LBD binder 28, rCAG RNA binder 47 | rCAG bind conf inactive | DNA CAG counter 5.0
CCCC1=NN2C(=N)/C(=C\c3cc(C)n(Cc4ccccc4)c3C)C(=O)N=C2S1	none
O=C(CSc1nc2[nH]ncc2c(=O)[nH]1)Nc1cccc(Cl)c1	none
Oc1ccc(C=NN=C2c3ccccc3-c3ccccc32)c(O)c1	NR3A LBD binder 23.1, rCAG RNA binder 49.0 | rCAG bind conf 48.9 | DNA CAG counter 32.0
CCOC(=O)c1sc(-n2[nH]c(C)cc2=O)nc1C	rCAG RNA binder 78.4 | rCAG bind conf 47.4 | DNA CAG counter 13.3
COc1ccc(CN2CC(=O)N3[C@H]4c5cc(C)ccc5OC[C@@H]4[C@H](c4ccccc4)[C@]3(C)C2=O)cc1	none
CN(Cc1ccccc1)C(=O)OCc1cn(Cc2cc(F)cc(F)c2)nn1	none (no result: FAS-TE inh, NadD inh, NR3A LBD binder)
CCCc1nn2c(=O)c(C(c3cccc(Cl)c3)c3c(O)nc4sc(CCC)nn4c3=O)c(O)nc2s1	rCAG RNA binder 38.6 | rCAG bind conf 50.7 | DNA CAG counter 15.6
Cc1ccc(Cl)cc1N1CCN(C(=O)Cc2c(C(=O)O)[nH]c3ccccc23)CC1	rCAG RNA binder 51 | rCAG bind conf 48 | DNA CAG counter 14
CCn1c(SCC(=O)NN=Cc2cccc(OCc3ccccc3)c2)nnc1-c1ccc(OC)c(OC)c1	none (no result: FAS-TE inh, NadD inh, NR3A LBD binder)
Cc1ccc(S(=O)(=O)N2[C@@H](c3ccc(F)cc3)C(C(=O)O)=CC[C@H]2c2ccc(C(C)C)cc2)cc1	rCAG RNA binder 82 | rCAG bind conf 80 | DNA CAG counter 44
COc1ccc2nc(NNC(=O)c3cc(=O)c4ccccc4o3)sc2c1	rCAG RNA binder 36 | rCAG bind conf 55 | DNA CAG counter 19
Cc1ccc(C(=O)Nc2sc(C(=O)N(C)C)c(C)c2C#N)cc1	none
CC(C)(C)OC(=O)N1c2ccccc2[C@]2(N3CCCC3)C[C@H](C(=O)O)N(C(=O)OC(C)(C)C)[C@H]12	none (no result: FAS-TE inh, NadD inh, NR3A LBD binder)
O=C(O)C1=CC[C@@H](c2ccc(Cl)cc2)N(S(=O)(=O)c2ccc(Cl)cc2)[C@H]1c1ccc(Br)cc1	rCAG RNA binder 85 | rCAG bind conf 88 | DNA CAG counter 58
COc1ccc(C2(C)NC(=O)N(CC(=O)Nc3ccc(-c4nc5ccc(C)cc5s4)cc3)C2=O)cc1 (configuration not stated)	none
O=C(CCC1CCCCC1)Nc1cccc(C(=O)Nc2ccc(C(=O)O)cc2)c1	rCAG RNA binder 34.9 | rCAG bind conf inactive | DNA CAG counter 5.5
O=Cc1cscc1[B-](F)(F)F	none (no result: FAS-TE inh, NadD inh, NR3A LBD binder)
Cc1cccc(NC(=O)NCCCN2CCN(c3ccc(F)cc3)CC2)c1	none (no result: FAS-TE inh, NadD inh, NR3A LBD binder)
COc1cc(C=NCc2ccccc2)ccc1O	none (no result: NR3A LBD binder)
CC(=O)C1(C(=O)NCc2ccccc2)CC(c2ccccn2)=NO1 (configuration not stated)	none (no result: FAS-TE inh, NadD inh, NR3A LBD binder)
COc1ccc(-c2cc(=O)c3cccc(CC(=O)O)c3o2)cc1	none (no result: FAS-TE inh, NadD inh, NR3A LBD binder)
Cc1ccccc1NC(=O)c1ccc2c(c1)C(=O)N(CC(C)C)C2=O	none
CCOc1ccc2nc(NS(=O)(=O)Cc3ccccc3)sc2c1	rCAG RNA binder 44 | rCAG bind conf inactive | DNA CAG counter 10
Cc1ccc(NC(=O)CN2C(=O)S/C(=C\c3cc(C)n(-c4ccc(C(=O)O)cc4)c3C)C2=O)cc1	rCAG RNA binder 68 | rCAG bind conf 85 | DNA CAG counter 48
COC(=O)C1=C(C)N(Cc2cccc(C(F)(F)F)c2)C(=NCc2cc(OC)c(OC)c(OC)c2)NC1c1ccc(Cl)cc1 (configuration not stated)	none (no result: FAS-TE inh, NadD inh, NR3A LBD binder)
Cc1ccc(-n2c(SCC(=O)c3ccc(O)c(O)c3)nnc2-c2ccccc2)cc1	rCAG RNA binder 39.2 (no result: FAS-TE inh, NadD inh, NR3A LBD binder) | rCAG bind conf 37.0 | DNA CAG counter 15.3
O=c1cc(C(F)(F)F)nc(SCc2cccc3ccccc23)[nH]1	rCAG RNA binder 68.7 | rCAG bind conf 40.2 | DNA CAG counter 10.3
CC(C)(C)OC(=O)[C@H]1[C@H](c2ccc([N+](=O)[O-])cc2)C2(C(=O)c3ccccc3C2=O)C2c3ccccc3C=NN21 (some centres not stated)	rCAG RNA binder 36 | rCAG bind conf inactive | DNA CAG counter 9.9
O=C(O)c1ccc(N2C(=O)CC(SC(=NCc3ccc4c(c3)OCO4)Nc3ccccc3)C2=O)cc1 (configuration not stated)	rCAG RNA binder 69 | rCAG bind conf 62 | DNA CAG counter 23
Cc1ccc(NC(=O)C2CCCN2S(=O)(=O)c2cccnc2)c(C)c1 (configuration not stated)	none (no result: FAS-TE inh, NadD inh, NR3A LBD binder)
O=C(Nc1ccc(S(=O)(=O)Nc2nccs2)cc1)c1ccc(F)c(S(=O)(=O)N2CCOCC2)c1	rCAG RNA binder 45.0 | rCAG bind conf 37.2 | DNA CAG counter 16.4
COc1ccc(-c2cc(-c3nnc(SCc4cccc5ccccc45)n3N)[nH]n2)cc1	none (no result: FAS-TE inh, NadD inh, NR3A LBD binder)
N#Cc1c(C(F)(F)F)cc(-c2ccco2)nc1SCc1ccccn1	rCAG RNA binder 37.0 | rCAG bind conf inactive | DNA CAG counter 5.3
Cc1ccc(-n2c(SCC(=O)NNC(=S)Nc3ccccc3)nc3ccccc3c2=O)cc1	rCAG RNA binder 55.4 | rCAG bind conf 42.2 | DNA CAG counter 18.2
C=CCN=C1NC(c2ccccc2C(F)(F)F)C(C(=O)OC)=C(C)N1Cc1ccccc1C(F)(F)F (configuration not stated)	none (no result: FAS-TE inh, NadD inh, NR3A LBD binder)
COc1ccc(C2CC(c3ccccc3)=NN2c2ccc(Cl)c(C(=O)O)c2)cc1 (configuration not stated)	NR3A LBD binder 13, rCAG RNA binder 61 | rCAG bind conf 55 | DNA CAG counter 17
CCCN1CCN(C(=O)Cn2cnc3ccc(S(=O)(=O)N4CCC(C)CC4)cc3c2=O)CC1	none
Cc1ccc(Cn2cc(CN3[C@H](c4ccccc4)COc4cc(Br)ccc4S3(=O)=O)nn2)cc1	rCAG RNA binder 66 (no result: FAS-TE inh, NadD inh, NR3A LBD binder) | rCAG bind conf 51 | DNA CAG counter 19
